Hits are enriched below; roughly 0.93% of the tested compounds scored in any of these assays.
LAP4-GFP MLPCN: alters LAP4-GFP fluorescence in TOR pathway yeast screen. S. cerevisiae LAP4-GFP multiplex, flow cytometry GFP, 3 h; median GFP as percent of DMSO wells. GFP response vs DMSO, % at 10 µM. 320,000 compounds, 0.34% hits. AID 2023;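 active = GFP response vs DMSO above a set limit, about the screen mean plus 3 SD, cut at about 150% in these data; inconclusive = under 70 cell events counted for the yeast strain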
RPL19A-GFP yeast: alters RPL19A-GFP fluorescence in TOR pathway yeast screen; percent response vs DMSO, % at 10 µM; AID 2025; 330,000 compounds, 0.3% hits; S. cerevisiae RPL19A-GFP strain, flow cytometry, 3 h; stronger effect = lower value;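 active = percent response vs DMSO below 50%; inconclusive = fewer than 70 events counted for the yeast strain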;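 note: median channel GFP fluorescence of the barcoded RPL19A-GFP strain; ratio of sample median GFP to plate DMSO average so 100% = DMSO; lower means less RPL19A-GFP as with rapamycin TOR inhibition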
MEP2 TOR yeast: yeast TOR pathway MEP2-GFP modulation; S. cerevisiae MEP2-GFP strain, flow cytometry GFP, 3 h; 100% = DMSO control level; GFP response vs DMSO, % at 10 µM; 330,000 compounds, 0.51% hits; AID 2016;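 active = GFP response versus DMSO above a set limit, roughly screen mean plus 3 SD, cut at about 180% in these data; inconclusive = fewer than 70 cells counted for a yeast strain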;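 note: median GFP fluorescence of the barcode-gated MEP2-GFP cells per well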
AGP1 TOR yeast: yeast TOR pathway AGP1-GFP modulation. S. cerevisiae AGP1-GFP multiplex flow cytometry, 3 h; GFP as percent of DMSO wells. GFP response vs DMSO, % at 10 µM. 320,000 compounds, 0.02% hits;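 active = GFP response relative to DMSO above a set limit, near screen average plus 3 SD, cut at about 150% in these data; inconclusive = fewer than 70 cells counted for the yeast strain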;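 note: median GFP channel fluorescence of the gated AGP1 strain per well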
CIT2 TOR yeast: alters CIT2-GFP fluorescence in TOR pathway yeast screen; S. cerevisiae CIT2-GFP strain, flow cytometry, 3 h; 100 means same as DMSO wells; GFP response vs DMSO, % at 10 µM; 320,000 compounds, 0.065% hits; AID 2029;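 active = GFP response relative to DMSO above a set limit, near the screen mean plus 3 SD, cut at about 150% in these data; inconclusive = Fewer than 70 cells measured for a yeast strain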;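 note: ratio of well median GFP fluorescence to mean of DMSO wells on the plate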
An asterisk follows results filed as active; [ ] = dose if it differs, or a comment.

Results for Cc1cccn2c(=O)c3cc(C(=O)NCC4CCCO4)c(=N)n(CC4CCCO4)c3nc12 (centres undefined) ?
LAP4-GFP MLPCN: 72; RPL19A-GFP yeast: 24*[may fluoresce violet]; MEP2 TOR yeast: 412*[may fluoresce violet]; AGP1 TOR yeast: inconclusive; CIT2 TOR yeast: inconclusive

Results for Cc1ccc(NC(=O)c2cc3ccccc3oc2=N)cc1 ?
LAP4-GFP MLPCN: 101; RPL19A-GFP yeast: 103; MEP2 TOR yeast: 107; AGP1 TOR yeast: 99; CIT2 TOR yeast: 102

Results for N#Cc1ccc(/C=C/C(=O)c2cccnc2)cc1 ?
LAP4-GFP MLPCN: 105; RPL19A-GFP yeast: 94; MEP2 TOR yeast: 87; AGP1 TOR yeast: 90; CIT2 TOR yeast: 96

How did c1ccc(N2CCN(Cc3ccnc4ccccc34)CC2)cc1 do in these assays?
LAP4-GFP MLPCN: 98; RPL19A-GFP yeast: 102; MEP2 TOR yeast: 100; CIT2 TOR yeast: 108

How did COC(=O)c1ccc(/C=N/OCC(=O)NCCc2ccc(OC)c(OC)c2)cc1 do in these assays?
LAP4-GFP MLPCN: 142; RPL19A-GFP yeast: 84; MEP2 TOR yeast: 306*; AGP1 TOR yeast: 98; CIT2 TOR yeast: 115

What do the screens show for `COc1ccc(CC(=O)NCc2ccccn2)cc1OC`?
LAP4-GFP MLPCN: 93; RPL19A-GFP yeast: 61; MEP2 TOR yeast: 269*; AGP1 TOR yeast: 29; CIT2 TOR yeast: 110

How did N=c1oc2cc(O)ccc2cc1C(=O)Nc1ccc(Cl)cc1 do in these assays?
LAP4-GFP MLPCN: 76; RPL19A-GFP yeast: 38*[may fluoresce violet]; MEP2 TOR yeast: 227*[may fluoresce violet]; AGP1 TOR yeast: inconclusive; CIT2 TOR yeast: inconclusive

Results for COC(CN(C(=O)CCl)C(C(=O)NC1CCCCC1)c1ccc(Cl)cc1)OC (centres undefined) ?
LAP4-GFP MLPCN: 95; RPL19A-GFP yeast: 103; MEP2 TOR yeast: 101; AGP1 TOR yeast: 105; CIT2 TOR yeast: 106

Results for O=[N+]([O-])c1ccc(S(=O)(=O)N(CC(O)CN2CCCCC2)c2ccccc2)cc1 (centres undefined) ?
LAP4-GFP MLPCN: 90; RPL19A-GFP yeast: 102; MEP2 TOR yeast: 102; AGP1 TOR yeast: 102; CIT2 TOR yeast: 103

What do the screens show for `O=C(O)c1ccc(Nc2ccc3nonc3c2[N+](=O)[O-])cc1`?
LAP4-GFP MLPCN: 86; RPL19A-GFP yeast: 49*[may fluoresce violet]; MEP2 TOR yeast: 210*[may fluoresce violet]; AGP1 TOR yeast: inconclusive; CIT2 TOR yeast: inconclusive

What do the screens show for `O=[N+]([O-])c1ccc(S(=O)(=O)N2CCN=C2SCc2cccnc2)cc1`?
LAP4-GFP MLPCN: 90; RPL19A-GFP yeast: 111; MEP2 TOR yeast: 103; AGP1 TOR yeast: 102; CIT2 TOR yeast: 101

Results for O=C(C1CC(=O)N(c2ccc(Cl)cc2)C1)N1CCC(c2nc3ccccc3[nH]2)CC1 (centres undefined) ?
LAP4-GFP MLPCN: 106; RPL19A-GFP yeast: 108; MEP2 TOR yeast: 108; AGP1 TOR yeast: 113; CIT2 TOR yeast: 111

How did CC1(C)CC2(C)OC(=N)C1(C#N)C2(C#N)C#N (centres undefined) do in these assays?
LAP4-GFP MLPCN: 107; RPL19A-GFP yeast: 99; MEP2 TOR yeast: 107; AGP1 TOR yeast: 103; CIT2 TOR yeast: 97

How did CCCN1C[C@H](CSC)C[C@@H]2c3cccc4[nH]cc(c34)C[C@H]21 do in these assays?
LAP4-GFP MLPCN: 83; RPL19A-GFP yeast: 34*[may fluoresce violet]; MEP2 TOR yeast: 203*[may fluoresce violet]; AGP1 TOR yeast: inconclusive; CIT2 TOR yeast: inconclusive

How did Cc1cccn2c(=O)c3cc(C(=O)NCCN4CCOCC4)c(=N)n(CCN4CCOCC4)c3nc12 do in these assays?
LAP4-GFP MLPCN: 83; RPL19A-GFP yeast: 44*[may fluoresce violet]; MEP2 TOR yeast: inconclusive; AGP1 TOR yeast: inconclusive; CIT2 TOR yeast: inconclusive

Results for CCC(=O)c1cn(/C(=C\C(=O)OC(C)(C)C)CCC(OC)OC)cc1CC ?
LAP4-GFP MLPCN: 127; RPL19A-GFP yeast: 90; MEP2 TOR yeast: 81; AGP1 TOR yeast: 78; CIT2 TOR yeast: 92

How did Cc1ccc(Nc2c(-c3ccccn3)nc3ccc(C)cn23)cc1 do in these assays?
LAP4-GFP MLPCN: 133; RPL19A-GFP yeast: 49*; MEP2 TOR yeast: 233*; AGP1 TOR yeast: 27; CIT2 TOR yeast: 104

What do the screens show for `COc1ccc(-n2nc3c(N4CCC(C(=O)N5CCCCCC5)CC4)nnc(C)c3c2C)cc1`?
LAP4-GFP MLPCN: 95; RPL19A-GFP yeast: 97; MEP2 TOR yeast: 99; AGP1 TOR yeast: 96; CIT2 TOR yeast: 111

Results for O=C(COC(=O)c1cc(Br)ccc1O)Nc1cccnc1Cl ?
LAP4-GFP MLPCN: 102; RPL19A-GFP yeast: 96; MEP2 TOR yeast: 96; AGP1 TOR yeast: 97; CIT2 TOR yeast: 97

Results for CCOC(=O)N1CCN(C(=O)Cn2ncn3nc(-c4cccs4)cc3c2=O)CC1 ?
LAP4-GFP MLPCN: 94; RPL19A-GFP yeast: 25*[may fluoresce violet]; MEP2 TOR yeast: 469*[may fluoresce violet]; AGP1 TOR yeast: inconclusive; CIT2 TOR yeast: inconclusive

How did O=C(CSc1ccccn1)N/N=C/c1ccccc1[N+](=O)[O-] do in these assays?
LAP4-GFP MLPCN: 98; RPL19A-GFP yeast: 106; MEP2 TOR yeast: 106; AGP1 TOR yeast: 106; CIT2 TOR yeast: 107

How did O=S(=O)(/N=C(/Nc1ccc(F)cc1F)c1ccc(Cl)cc1)c1ccccc1 do in these assays?
LAP4-GFP MLPCN: 139; RPL19A-GFP yeast: 83; MEP2 TOR yeast: 175*; CIT2 TOR yeast: 126

How did N#Cc1c(-c2ccccc2)nc(SCC(=O)NC2CCCCC2)[nH]c1=O do in these assays?
LAP4-GFP MLPCN: 107; RPL19A-GFP yeast: 120; MEP2 TOR yeast: 116; AGP1 TOR yeast: 120; CIT2 TOR yeast: 112

What do the screens show for `CC(C)n1cnc2cc(NCc3nc4ccccc4n3C)ccc21`?
LAP4-GFP MLPCN: 55; RPL19A-GFP yeast: 40*[may fluoresce violet]; MEP2 TOR yeast: 145; AGP1 TOR yeast: inconclusive; CIT2 TOR yeast: inconclusive

Results for COc1cc(C)c(C)cc1S(=O)(=O)N1CCCCC1c1cccnc1 (centres undefined) ?
LAP4-GFP MLPCN: 115; RPL19A-GFP yeast: 91; MEP2 TOR yeast: 207*; AGP1 TOR yeast: 96; CIT2 TOR yeast: 69

How did c1ccc(C2CC(c3cccs3)=NN2c2ccccc2)cc1 (centres undefined) do in these assays?
LAP4-GFP MLPCN: inconclusive; RPL19A-GFP yeast: 38*[may fluoresce violet]; MEP2 TOR yeast: inconclusive; AGP1 TOR yeast: inconclusive; CIT2 TOR yeast: inconclusive

How did Cc1ccc(N2CC(C(=O)OCc3nnc(-c4ccccc4)o3)CC2=O)cc1 (centres undefined) do in these assays?
LAP4-GFP MLPCN: 155*; RPL19A-GFP yeast: 96; MEP2 TOR yeast: 92; AGP1 TOR yeast: 84; CIT2 TOR yeast: 75

Results for CN1CCc2c(sc3c2C(=O)NC(c2ccc4c(c2)OCO4)N3)C1 (centres undefined) ?
LAP4-GFP MLPCN: 107; RPL19A-GFP yeast: 78; MEP2 TOR yeast: 202*; AGP1 TOR yeast: 40; CIT2 TOR yeast: 110

How did O=C(Oc1ccc(Cl)c2cccnc12)c1cccc([N+](=O)[O-])c1 do in these assays?
LAP4-GFP MLPCN: 96; RPL19A-GFP yeast: 93; MEP2 TOR yeast: 91; AGP1 TOR yeast: 88; CIT2 TOR yeast: 85

What do the screens show for `COc1ccccc1NC(=S)NNC(=O)c1ccccc1`?
LAP4-GFP MLPCN: 96; RPL19A-GFP yeast: 98; MEP2 TOR yeast: 102; CIT2 TOR yeast: 98

Assay outcomes deposited in PubChem by NMMLSC.
